Bioassay records as filed in PubChem BioAssay.
Rows were chosen to be rich in hits. Some 4.3% of all compounds tested hit in one or more screens of this group.
MITF TRPM1 HTS: activators of MITF-driven TRPM1 promoter reporter, primary screen, cell-based, SK-MEL-5, luciferase, single point; activation, % at 12.5 µM; AID 588334, 2011; SK-MEL-5 TRPM1-promoter luciferase, 24 h; % of positive control, neutral wells = 0; 300,000 compounds, 0.75% hits;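 active means mean activation of at least 80% with every replicate also reaching 80%; inconclusive means mean reaches 80% but some replicate falls short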;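 further: 0% = neutral control wells and 100% = parthenolide positive control wells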
HSF1 inhib: HSF1 inhibitors in luciferase reporter cells, primary screen, cell-based, NIH3T3, luminescence; NIH3T3-HGL HSE-luciferase, MG132-induced, luminescence 8 h; stronger effect = lower value; activity change, negative = inhibition, % at 7.5 µM (by protocol); 300,000 compounds, 0.77% hits; AID 2098, 2009;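 active means more than half of replicate wells show activity change below -50%, luminescence cut by over half; inconclusive means some wells, but at most half, below -50%; inactive means no replicate well below -50%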;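 further: luciferase reports HSF-1 transcriptional activity via heat shock element; 0% = median of DMSO wells and -100% = zero luminescence signal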
esBAF inh: Bmi1 luciferase reporter increase in mESCs, primary screen, esBAF inhibitor project, mouse ES cells, Bmi1 luciferase knock-in, single point | 24 h; 100% = twice the neutral-well signal | reporter increase, % at 12.5 µM | 350,000 compounds, 2% hits; in the data active means activation above about 40%; inconclusive means no clear call, values can overlap the other calls;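 further: 0% = median of the plate's neutral control wells and 100% = double that signal; a rise in the Bmi1 reporter signal indicates esBAF inhibition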
SMARCA2 act: SMARCA2 (BRM) function activators, primary screen, cell-based, luminescence, high throughput; MG213 cells, MMTV-luciferase reporter, dexamethasone, overnight; activation, % at 9.1 µM; 370,000 compounds, 1% hits; AID 652017, 2013; in the data active means activation above about 7.8%;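 further: 0% = vehicle wells and 100% = reference activator wells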
HSF-1 act: HSF-1 activators, primary screen, NIH3T3-HGL cells, MG132 stress, luminescence, single point. 300,000 compounds, 1.7% hits. AID 504408, 2011. NIH3T3-HGL HSF-1 luciferase reporter, 8 h; 100% = twice DMSO control signal. activation, % at 9 µM;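 active means mean replicate activation of at least 50% with a set share of replicates each reaching 50%; inconclusive means only one of those two conditions met; inactive means mean below 50% and too few replicates reaching it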;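 further: 0% = median of the neutral control wells and 100% = twice that signal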
Wnt bcat act: Wnt/beta-catenin pathway activators, primary screen, cell-based, plate reader, single point; 300,000 compounds, 1.2% hits; activation, % at 9.35 µM; Wnt/beta-catenin reporter cell assay, activator; in the data active means activation above about 30%, passing the limit was not always enough; inconclusive means no clear call, values can overlap the other calls;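 further: 0% = neutral control wells and 100% = positive control wells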
SMARCA2 conf: SMARCA2 (BRM) function activators, confirmation, cell-based, luminescence, triplicate; shares compounds with SMARCA2 act; MG213 cells, MMTV-luciferase with dexamethasone, overnight; MG213 cells expressing E1A, Rb sequestered; DMSO wells 0%, reference activator 100%; activation, % at 9.1 µM; 3,500 compounds, 30% hits;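 active means activation above its plate's cutoff, the mean activation of tested wells plus 3 SD, cut at about 7.9% in these data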
GAL4-VP16 Luc: GAL4-VP16 luciferase reporter activation, counter-screen for SMARCA2 (BRM) activator project, cell-based, pG5luc, luminescence, high throughput; shares compounds with SMARCA2 act; HEK293 GAL4-VP16 pG5luc reporter; scaled: DMSO wells 0%, SAHA wells 100%; activation, % at 9.1 µM; 3,500 compounds, 41% hits; AID 686939, 2013;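 active means activation above the solvent-only control well mean plus 3 SD, averaged across control plates, cut at about 5.2% in these data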
* = called active by the depositor; u = inconclusive; x = no result shown.

SMILES | MITF TRPM1 HTS | HSF1 inhib | esBAF inh | SMARCA2 act | HSF-1 act | Wnt bcat act | SMARCA2 conf | GAL4-VP16 Luc
Cc1nonc1OCCNc1ccc([N+](=O)[O-])cc1 | -1.6 | -4.9 | x | -1.8 | 3.9 | x | x | x
O=C(C[C@@H]1CC[C@H]2[C@@H](COC[C@H](O)CN2C(=O)c2ccccc2F)O1)NCc1ccc(Cl)cc1 | x | x | 1.1 | x | x | x | x | x
CC(C)c1ccccc1NC(=O)c1ccc2ncsc2c1 | -9.4 | -14.2 | 7.2 | -1.6 | -16.5 | -1.5 | x | x
COCCn1c(=O)[nH]c2cc(C(=O)Nc3nnc(C)s3)ccc21 | 30.1 | -0.1 | 0.6 | 8.2* | 13.8 | 5.0 | 4.4 | 2.8
CCOC(=O)/C(C#N)=C/c1c(Oc2cc(C)cc(C)c2)nc2ccccn2c1=O | -25.3 | 3.7 | x | 8.2* | 30.8 | 3.9 | -3.1 | 0.1
CCOc1cc(C(=O)NCc2ccncc2)cc(OCC)c1OCC | -5.4 | -6.6 | -5.4 | -1.6 | 5.5 | x | x | x
Brc1ccc(/C=N/Nc2nc3ccccc3o2)cc1 | 99.5* | 20.4 | u | 9.2* | 63.2* | 47.2* | 3.2 | 13.7*
F[B-](F)(F)COCc1ccccc1C#Cc1ccccc1 | x | x | x | 18.0* | x | -15.4 | 17.2* | 3.2
CC(=O)Nc1ccc2c(c1)C(=O)N(C)[C@H]1CC[C@H](CC(=O)Nc3ccc(C)cc3)O[C@@H]1CO2 | x | x | 2.5 | x | x | x | x | x
Cn1cc(-c2nnc(-c3ccccc3)o2)c2ccccc21 | 17.1 | 34.7 | -14.6 | 13.1* | 65.5* | 42.0* | 5.6 | 7.2*
O=C(COC(=O)CN1C(=O)c2ccccc2C1=O)Nc1ccc(S(=O)(=O)N2CCCC2)cc1 | 5.9 | -7.0 | -10.0 | 9.4* | 38.6 | 2.1 | -5.7 | 0.5
O=C(Nc1ccc(N2CCOCC2)nc1)c1ccccc1Cl | 54.3 | 10.9 | 44.7* | 9.6* | 15.2 | 21.2 | 1.7 | 2.4
Cc1ccc(OCc2cc(C(=O)NC(C)Cc3cnccn3)no2)cc1C (stereo unspecified) | 1.2 | -0.7 | x | -1.8 | 19.4 | -2.8 | x | x
COc1cc(-c2cc(NC=O)c3ncc(-c4ccc(C(C)=O)cc4)n3c2)ccc1O | x | x | -13.5 | 14.2* | x | 1.9 | 21.0* | 4.9
CO[C@H]1CC[C@H]2CCOc3ccc(C#N)cc3C(=O)N(C)C[C@@H](OC)[C@@H](C)C(=O)N(C)C[C@H]1O2 | x | x | -1.7 | x | x | x | x | x
CCc1nnc(NC(=O)CSc2ccc(-c3nc4ccc(C)cc4[nH]3)cn2)s1 | -15.0 | 26.1 | x | 8.7* | 68.4* | x | 8.4* | 11.7*
N#C[C@@H]1[C@H](c2ccc(C3=CCCCC3)cc2)[C@@H](CO)N1C(=O)Cc1ccncc1 | x | x | -4.2 | x | x | x | x | x
Cc1ccc(S(=O)(=O)N(C)C[C@@H]2Oc3ccc(NC(=O)c4ccncc4)cc3C(=O)N([C@@H](C)CO)C[C@H]2C)cc1 | x | x | 0.5 | x | x | x | x | x
Cc1csc(NC(=O)c2cc(C)on2)n1 | 55.1 | x | 2.5 | 10.6* | x | 39.9* | 4.1 | 7.5*
CN(C)CCNC(=O)c1cccc2nc3c(ccc4ccccc43)nc12 | x | x | x | 18.7* | x | 5.9 | 31.5* | 3.9
CN1CCc2c(sc3c2C(=O)NC(c2cccs2)N3)C1 (stereo unspecified) | 40.3 | -9.6 | 34.1 | 11.1* | 11.6 | 15.4 | 4.4 | 1.9
C=CCn1c(SCC(=O)Nc2ccc(-c3nc4ccc(C)cc4s3)cc2)nnc1-c1ccncc1 | 41.7 | 7.1 | 35.1 | 8.9* | 6.7 | u | 4.6 | 9.2*
COc1ccc(CCNC(=O)CCn2c(=O)c3cccn3c3cccnc32)cc1OC | 9.4 | -0.7 | 1.8 | 12.4* | 3.4 | 1.1 | 7.9* | 0.9
COc1ccc(OCC(O)CN2CCC(CN3C(=O)c4cccc5cccc(c45)C3=O)CC2)cc1 (stereo unspecified) | -2.7 | 1.5 | x | 11.3* | 18.7 | -7.6 | 1.9 | 1.5
CN(C)C(=O)CSc1cccc2cccnc12 | -46.1 | 4.6 | -4.7 | 11.6* | -13.5 | x | -12.0 | 2.3
SMILES | MITF TRPM1 HTS | HSF1 inhib | esBAF inh | SMARCA2 act | HSF-1 act | Wnt bcat act | SMARCA2 conf | GAL4-VP16 Luc
CC(C)NC(=O)Nc1cccc2c1O[C@H](CN(C)Cc1ccc(-c3ccccc3)cc1)[C@@H](C)CN([C@H](C)CO)C2=O | x | x | -3.0 | x | x | x | x | x
Cc1ccc(-n2c(C)csc2=N)cc1 | 58.8 | -0.3 | 35.5 | 8.7* | 5.1 | x | 7.6 | 18.6*
Cc1noc(NS(=O)(=O)c2ccc(N/C=C\C(=O)c3ccc(F)cc3)cc2)c1C | 3.9 | 0.3 | x | 10.4* | 3.0 | -0.6 | 4.5 | 1.0
O=C(Nc1ccc2c(c1)[C@H]1C[C@H](CC(=O)N3CCOCC3)O[C@H](CO)[C@H]1O2)NC1CCCC1 | x | x | -0.3 | x | x | x | x | x
COc1ccccc1CN1CCSCC1 | 6.4 | -2.1 | x | 9.8* | -6.6 | -1.9 | -1.0 | -1.0
C[C@H](CO)N1C[C@H](C)[C@@H](CN(C)Cc2ccc(C(=O)O)cc2)Oc2ccc(NC(=O)Nc3ccc(F)cc3)cc2C1=O | x | x | -5.3 | x | x | x | x | x
CC(=O)c1cccc(-c2ccnc3c2CC(C(=O)NCc2ccc(N4CCN(C)CC4)cc2)O3)c1 (stereo unspecified) | x | x | x | 8.7* | x | -2.9 | 2.5 | 4.6
COc1ccc(NC(=O)Nc2ccc3c(c2)CC(=O)N([C@H](C)CO)C[C@H](C)[C@@H](CN(C)C)O3)cc1 | x | x | -3.0 | x | x | x | x | x
Cc1cccc(C(=O)Nc2ccc3c(c2)ncn3C)c1 | 125.5* | 12.3 | 2.1 | 11.6* | 37.3 | 22.3 | 8.3* | 18.7*
O=C(COC(=O)c1ccc2ncsc2c1)Nc1cccc(Cl)c1 | 10.0 | x | 14.3 | -2.2 | x | -1.9 | x | x
C/C=C/c1cnc2c(c1)C(=O)N([C@@H](C)CO)C[C@@H](C)[C@@H](CN(C)S(=O)(=O)c1ccccc1)O2 | x | x | 1.8 | x | x | x | x | x
O=C(O)C1CCCCC1C(=O)Nc1ccc(-c2ccccc2)cc1 (stereo unspecified) | 5.9 | -13.1 | x | 11.6* | -10.8 | -2.0 | 1.2 | -0.9
COc1ccc(C(=O)OCC(=O)Nc2ccc(F)c(F)c2F)cc1OC | -9.8 | -1.0 | 0.7 | 10.1* | -4.8 | -3.4 | 0.9 | -0.7
